Screens deposited in PubChem BioAssay by National Center for Advancing Translational Sciences (NCATS).
Pf growth 48h: inhibits P. falciparum growth in the first generation, 48 h; Potency, µM (titrated, usually from 28.7 µM), most hits filed as inhibitors; 310,000 compounds, 5.9% hits; AID 504832; P. falciparum luciferase growth in erythrocytes, 48 h
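Firefly luciferase activity from engineered P. falciparum reports growth; inhibitors lower the luminescent signal. Cultures contained 2% hematocrit erythrocytes at 0.1% final parasitemia.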
Shiga toxin inh: blocks Shiga toxin action in Vero cells. inhibition, % at 38.7 µM. AID 2315. Vero cells, Shiga toxin protein synthesis inhibition reporter. 290,000 compounds, 9.2% hits; in the data active means inhibition mostly above about 28%, no sharp cut-off; inactive means mostly below about 43%
CHX counter: affects cycloheximide protein synthesis inhibition readout, counter-screen | cell reporter, cycloheximide protein synthesis inhibition counterscreen | max response, % | AID 2314 | 300,000 compounds, 12% hits; in the data active means max response mostly above about 13%, no sharp cut-off; inactive means mostly below about 14%; further: read at 38.3 µM for the half of the compounds with a filed dose
Pf growth 96h: inhibits malaria parasite growth, 96 h | P. falciparum luciferase reporter growth, 96 h | Potency, µM (top dose mostly 28.7 µM), usual class: inhibitors | 320,000 compounds, 6.9% hits
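Readout is luminescence from an integrated firefly luciferase in P. falciparum. Red cells, 2% hematocrit and 0.05% parasitemia final, were cultured with compound through two parasite generations (96 hours) at 37 C, 5% CO2.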
Numbers stand for hits; - = inactive; ? = inconclusive; . = no result shown; [ ] = dose if it differs, or a comment. A selection: hits, their analogues and other compounds. The true share with any hit is near 21%. Unless noted, the call rests on the fitted dose curve; in most records, active means well fitted inhibition curve with a large enough effect; inconclusive means small, poorly fitted or top-dose-only effect, or another doubt; inactive means no such curve, though single readings can be large or run the other way.

SMILES	Pf growth 48h	Shiga toxin inh	CHX counter	Pf growth 96h
CCC1CN(C(=O)N2CCC(C(=O)NCc3ccco3)CC2)c2ccccc2O1 (stereo not drawn)	-	-	-	12µM
CCN1CCN(c2ncnc3c2cnn3-c2ccc(Cl)cc2)CC1	-	74	45	-
CC(=O)N1CCc2c(sc3c2c(=O)n(-c2ccccc2)c(=O)n3Cc2ccccc2Cl)C1	?	-	-	11.7µM
CC(O)CO (stereo not drawn)	-	.	.	?
CN(C)c1nc(C#N)nc(N(C)C)n1	-	-	-	-
COc1cccc(CNC(=O)c2nnn(CC(=O)Nc3cccc(C)c3)c2N)c1	-	-	-	?
Cc1ccc(O)c(CNc2cccc3cccnc23)c1	?	-	-	?
O=C(CN1C(=O)COc2ccccc21)NCCCN1CCN(Cc2ccccc2)CC1	-	-	-	0.37µM
CCn1c(CC(=O)Nc2ccc(C)cc2)n[nH]c1=S	-	-	-	?
CC(C)CCNC(=O)c1nn(Cc2ccccc2)c(=O)c2ccccc12	?	-	-	?
CCCOc1ccc(S(=O)(=O)NNC(=O)c2cc3ccccc3o2)cc1	-	-	14	-
O=C(COC(=O)c1ccccn1)Nc1nc(-c2cccc([N+](=O)[O-])c2)cs1	-	-	18	-
CCC(=O)Nc1nc(-c2ccc3c(c2)CC(C)N3S(C)(=O)=O)cs1 (stereo not drawn)	-	-	26	-
O=C(CCSc1ccccc1)NCC1CCCO1 (stereo not drawn)	-	63	29	.
CCOC(=O)N1CCN(c2ncnc3c2cnn3-c2ccc(Cl)cc2)CC1	-	-	20	.
Cc1cc(N=Cc2c(O)ccc3ccccc23)no1	-	-	-	?
O=C(Cc1ccc(F)cc1)NCCc1ccccc1	.	-	-	?
Cc1ccc(N(CC(=O)NCc2cccnc2)S(C)(=O)=O)cc1C	-	-	-	4.15µM
CC(C)c1ccc(C2c3[nH]c4ccccc4c3C[C@H]3C(=O)N(c4ccccc4C(=O)N4CCC(C(=O)O)CC4)C(=O)N23)cc1 (stereo partly drawn)	1.65µM	-	-	1.47µM
CN(C)S(=O)(=O)c1ccc(C(=O)Nc2ccc3c(c2)CCC3)cc1	-	33	29	-
CCOC(=O)c1cnc(-n2nc(C)cc2C)nc1NC	-	-	31.6	-[5.75 µM]
CN(C)C(=O)COc1ccc(Oc2ccccc2)cc1	-	40.7	31.0	-
COc1ccc2nc(NC(=S)NC(=O)c3ccco3)sc2c1	-	126.9	33.5	-
Oc1ccc2ccccc2c1/C=N/Nc1nnc(-c2ncc[nH]2)c2ccccc12	2.6µM	-	48	.
Cc1noc(C)c1-c1ccc2ncnc(NCc3ccco3)c2c1	.	-	-	.
SMILES	Pf growth 48h	Shiga toxin inh	CHX counter	Pf growth 96h
O=C(NCCc1ccccc1)c1nccc2ccccc12	-	.	.	-
CCCC(=O)Nc1nnc(S(=O)(=O)N(CC)c2ccccc2)s1	-	-	-	-
COc1ccc(C(=O)Oc2ccc3c(c2)OCO3)cc1OC	-	74.6	30.5	-
Oc1ccc(/C=N/NP(=S)(c2ccccc2)c2ccccc2)cc1	-	-	-	.
COc1ccccc1C(=O)Nc1ccccc1SC(=O)c1ccccc1OC	-[0.00184 µM]	72	26	-
O=C(NNc1c2ccccc2nc2ccccc12)c1ccccc1Cl	?	-	-	?
CC(=O)NS(=O)(=O)c1ccc(NC(=S)NC(=O)COc2ccccc2C)cc1	-	-	-	-
CCN(CC)S(=O)(=O)c1ccc(NN=C2CCN(C)CC2)c([N+](=O)[O-])c1	-	-	-	?
O=C(O)/C=C/C(=O)NCCc1ccccc1	-	-	-	?
COCC(C)NS(=O)(=O)c1ccc(NC(=O)c2ccccn2)cc1 (stereo not drawn)	-	31.0	10.8	-
Cc1cc(-c2nn(-c3ccccc3F)cc2CN2CCN(c3ccncc3)CC2)c(C)s1	4.1µM	-	-	?
COc1ccccc1N1CCN(CCC(=O)Nc2ccc(F)cc2)CC1	-	-	-	-
Cc1c(NC(=O)c2ccc(S(=O)(=O)N3CCOCC3)cc2)c(=O)n(-c2ccccc2)n1C	-	-	-	-
CC1CCCC(C)N1/N=C/c1cc(Br)c(O)c(Br)c1 (stereo not drawn)	-	-	-	-
CC1CC1C(=O)OCC(=O)Nc1ccc(N=Nc2ccccc2)cc1 (stereo not drawn)	-	93	55	-
CN(C(=O)CSc1nc2ccccc2n1C)C1CCS(=O)(=O)C1 (stereo not drawn)	-	.	.	-
